pPAFAH inh: pPAFAH enzyme inhibitors, primary screen, biochemical, fluorescence polarization, human; Platelet-activating factor acetylhydrolase (Homo sapiens), Q13093; 1.5% of 330,000 active; AID 463082, 2010; inhibition, % at 3.39 µM; recombinant pPAFAH, FP-rhodamine probe fluorescence polarization;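 active means inhibition above the mean inhibition across the screen plus 3 SD, cut at about 25% in these data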;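 further: inhibitors block binding of the rhodamine activity-based probe so polarization drops; 0% = enzyme with DMSO and 100% = wells lacking pPAFAH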
PAFAH1B2 FP inh: PAFAH1B2 enzyme inhibitors, primary screen, biochemical, fluorescence polarization, human. Platelet-activating factor acetylhydrolase IB subunit alpha2 (Homo sapiens), P68402. recombinant PAFAH1B2, FP-rhodamine activity probe. inhibition, % at 3.39 µM. 1.2% of 340,000 active;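 active means inhibition above the mean of all tested compounds plus 3 SD, cut at about 24% in these data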;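 further: 0% = enzyme with DMSO and 100% = wells lacking PAFAH1B2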
Fam108B counter: mouse Fam108B serine hydrolase inhibitors, primary screen, counter-screen for RBBP9 inhibitor project, biochemical, fluorescence polarization | recombinant Fam108B, FP-Rh probe fluorescence polarization | inhibition, % at 9.51 µM | 0.33% of 300,000 active;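 active means inhibition above the screen mean inhibition plus 3 SD, computed separately per campaign, cut at about 18% in these data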;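 further: inhibitors lower polarization as less probe binds the enzyme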
PME-1 inh: PME-1 inhibitors via competitive probe labeling, primary screen, biochemical, fluorescence polarization, FP-Rh probe, HTS | Protein phosphatase methylesterase 1 (Homo sapiens), Q9Y570 | recombinant PME-1 | inhibition, % at 5.9 µM | 0.53% of 320,000 active | AID 2130, 2009;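 active means inhibition above the campaign mean of all compounds plus 3 SD, cut at about 26% in these data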;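 further: competitive labeling of PME-1 active site by serine hydrolase directed probe; 0% = PME-1 with DMSO and 100% = wells lacking PME-1 enzyme; inhibitors block probe labeling so polarization falls and inhibition rises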
Target sequence (Q9Y570 whole entry, looked up): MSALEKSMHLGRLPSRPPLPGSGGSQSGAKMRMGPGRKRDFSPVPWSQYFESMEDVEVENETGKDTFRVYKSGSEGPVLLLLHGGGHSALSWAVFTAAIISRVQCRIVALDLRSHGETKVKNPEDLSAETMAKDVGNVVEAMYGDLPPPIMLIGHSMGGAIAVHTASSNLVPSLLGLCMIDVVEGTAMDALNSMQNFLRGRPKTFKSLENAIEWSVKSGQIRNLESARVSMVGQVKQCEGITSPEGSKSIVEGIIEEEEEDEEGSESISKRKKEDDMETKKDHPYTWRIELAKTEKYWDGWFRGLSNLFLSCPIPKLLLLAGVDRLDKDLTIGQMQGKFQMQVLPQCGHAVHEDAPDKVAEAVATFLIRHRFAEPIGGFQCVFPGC
PAFAH1B3 inh: PAFAH1B3 enzyme inhibitors, primary screen, biochemical, fluorescence polarization, human | Platelet-activating factor acetylhydrolase IB subunit alpha1 (Homo sapiens), Q15102 | recombinant PAFAH1B3, FP-rhodamine probe | inhibition, % at 3.39 µM | 0.28% of 340,000 active | AID 492972, 2010;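 active means inhibition above the screen-wide average of all tested compounds plus 3 SD, cut at about 25% in these data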;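 further: 0% = enzyme with DMSO only and 100% = wells lacking PAFAH1B3 protein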
Target sequence (Q15102 whole entry, looked up): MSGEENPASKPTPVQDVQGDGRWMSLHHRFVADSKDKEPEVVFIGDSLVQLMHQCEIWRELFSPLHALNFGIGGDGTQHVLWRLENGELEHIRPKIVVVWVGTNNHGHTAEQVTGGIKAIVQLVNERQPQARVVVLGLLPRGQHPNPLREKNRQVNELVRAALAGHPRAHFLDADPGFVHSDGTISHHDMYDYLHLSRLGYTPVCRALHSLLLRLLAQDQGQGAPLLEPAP
PAFAH2 FP inh: PAFAH2 enzyme inhibitors, primary screen, biochemical, fluorescence polarization, human | recombinant PAFAH2, FP-rhodamine activity probe | Platelet-activating factor acetylhydrolase 2, cytoplasmic (Homo sapiens), Q99487 | inhibition, % at 3.39 µM | 0.99% of 340,000 active | AID 492956, 2010;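 active means inhibition above the mean over all tested compounds plus 3 SD, cut at about 30% in these data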;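 further: inhibitors block probe labeling of enzyme so polarization drops; 0% = enzyme with DMSO and 100% = wells lacking PAFAH2 protein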
Active calls of the source: *; nt = not tested or not shown. In the library only some 2.8% were active in any assay of this set; here they are far more common.

SMILES | pPAFAH inh | PAFAH1B2 FP inh | Fam108B counter | PME-1 inh | PAFAH1B3 inh | PAFAH2 FP inh
CCOc1cc(/C=C2\SC(=O)N(CC(=O)Nc3ccccc3F)C2=O)cc([N+](=O)[O-])c1O | 32* | 8 | 16 | 5 | 15 | 34*
NC(=O)c1ccc(N=Cc2ccc([N+](=O)[O-])s2)cc1 | 14 | 8 | 4 | 2 | 13 | 60*
Nc1nccnc1C(=O)OCC(=O)NNC(=O)c1ccccc1 | 6 | 7 | -1 | -6 | 5 | 10
CCCN(CC1CC1)C(=O)COC(=O)c1oc2c(F)cccc2c1C | 0 | -3 | nt | 0 | 1 | 5
O=C(Nc1ccc(N2CCOCC2)cc1)Nc1ccc(Cl)c(Cl)c1 | 19 | 2 | 14 | 28* | 5 | 2
COc1ccc(C(=O)N2CCC3(CC2)NCCc2[nH]cnc23)cc1OC | 4 | 13 | -1 | -1 | 13 | 4
Cc1cccc(/C=C2/Sc3ccc(C(=O)NCCCN4CCOCC4)cc3NC2=O)c1 | 26* | 8 | -11 | -4 | -5 | -14
CCOc1ccccc1NC1=NCC(=O)N1Cc1ccc(F)cc1 | 32* | 0 | 1 | -3 | -3 | 0
COc1ccc(-c2csc(/C(C#N)=C\c3ccc(O)c([N+](=O)[O-])c3)n2)cc1OC | 12 | 2 | 10 | 15 | 6 | 8
Cc1c(C(=O)N2CCCCC2)c(S(=O)(=O)N2CCN(c3ccc(Cl)cc3)CC2)c(C)n1C | 25* | 15 | -2 | 4 | -2 | -3
COC(=O)c1cccc(Cn2c(Cl)c(/C=N/Nc3ccccc3C)sc2=O)c1 | 0 | 1 | 17 | 2 | 5 | 7
O=C1N=C(N2CCN(c3cccc4ccccc34)CC2)S/C1=C/c1cccs1 | -2 | -4 | -2 | -8 | -1 | 5
FC(F)(F)c1ccc2c(c1)N1CCCC1CN2 (centres undefined) | 5 | 4 | 3 | -11 | 4 | 10
CCOC(=O)c1cc(C)sc1NC(=O)CN1CCN(C(=O)c2ccco2)CC1 | 26* | 1 | -10 | -3 | 5 | 4
Cc1ccc(C(=O)NCc2ccncc2)cc1S(=O)(=O)N1CCCCC1 | -1 | 4 | 4 | 2 | -4 | 2
CC(Sc1nnc(-c2cccnc2)o1)C(=O)NC1CCCC1 (centres undefined) | -1 | -1 | nt | -2 | 0 | 8
O=C(Nc1ccc(OC(F)(F)F)cc1)C1CCCN(C(=O)c2ccc(Cl)cc2)C1 (centres undefined) | -2 | 12 | nt | -3 | -1 | -2
Cc1cc(C)c(C(=O)C(C)OC(=O)c2ccc(Cl)nc2)cc1C (centres undefined) | 4 | 5 | 4 | -2 | -7 | 1
COc1ccc(Br)cc1CN(C)CC(=O)NCc1ccc(F)cc1 | 7 | 9 | -4 | -1 | 11 | 5
Cc1cc(C)cc(NS(=O)(=O)c2ccc(NC(=O)C3CCCCC3C(=O)O)cc2)c1 (centres undefined) | 28* | -1 | 2 | 5 | -8 | -3
Cc1cccc(C(=O)O/N=C(\c2ccccc2)c2cccnc2)c1 | 30* | 14 | -1 | 0 | 3 | 72*
Cc1c(C)c2ccc(OCC(=O)NCCN3CCOCC3)cc2oc1=O | 5 | 2 | 6 | 3 | 1 | -2
CC(C)c1ccc(NC(=O)C2CCCCC2C(=O)O)cc1 (centres undefined) | 1 | -2 | -2 | -4 | 4 | -3
CC1=NN(c2ccccc2)C(=O)/C1=C\C=C\c1ccccc1 | 7 | nt | 6 | 0 | nt | nt
Cc1ccc([N+](=O)[O-])cc1NC(=O)Cc1cccs1 | 27* | -2 | 1 | 0 | 2 | 1
SMILES | pPAFAH inh | PAFAH1B2 FP inh | Fam108B counter | PME-1 inh | PAFAH1B3 inh | PAFAH2 FP inh
COc1cc(C(=O)O/N=C2/C=C(C)C(=O)C=C2C)cc(OC)c1OC | 6 | 0 | 2 | -4 | 13 | 0
C=CCn1c(-c2cccn(Cc3ccccc3)c2=O)n[nH]c1=S | 0 | 7 | 6 | -10 | 3 | 5
CCN(CC)CCCn1c2c(c(SCC(=O)Nc3ccc4c(c3)OCO4)nc1=O)CCC2 | 3 | 4 | 2 | -2 | 6 | -4
Cc1ccc(C(=O)N2CCN(c3ccc([N+](=O)[O-])cc3)CC2)o1 | 3 | -1 | 0 | -1 | 5 | 6
O=C(O)c1ccccc1C1=Nc2ccc(O)cc2Oc2cc(O)ccc21 | 28* | 9 | 18 | 17 | 8 | -73
O=C(NNC(=O)c1ccccc1O)c1ccc(-c2ccc([N+](=O)[O-])cc2)o1 | 32* | 6 | 6 | 7 | 8 | 39*
COc1ccc(/C=N/NC(=O)c2cc3cc(OC)c(OC)cc3[nH]2)cc1 | 10 | 8 | 5 | 27* | 13 | 7
CCCc1nnc(NC(=O)C23CC4CC(CC(C4)C2)C3)s1 | nt | 25* | nt | nt | 3 | 4
Cc1ccc(-c2cn(-c3ccccc3)c(SCC(N)=O)n2)cc1C | 30* | -4 | -2 | 5 | 2 | 8
O=C(O)c1ccc(S(=O)(=O)N(Cc2ccc(F)cc2)C2CCCCC2)cc1 | 3 | 26* | 2 | 0 | -2 | 0
Cc1ccc2c(=O)cc(C(=O)NCc3ccccc3)oc2c1C | 5 | -1 | 5 | -1 | 4 | 0
CC(C)(C)c1ccc(C(=O)NN2C(=O)CSC2=S)cc1 | 8 | 25* | -4 | -9 | -2 | -11
CCC(C(=O)OCC(=O)N(CCOC)c1c(N)n(Cc2ccccc2)c(=O)[nH]c1=O)c1ccccc1 (centres undefined) | 4 | 14 | -5 | -3 | 1 | -10
Cc1ccc(S(=O)(=O)/N=C2\SC(CC(=O)Nc3ccc(F)cc3)C(=O)N2c2ccccc2)cc1 (centres undefined) | 3 | 32* | -5 | -6 | -1 | -5
CCC/C(C#CCCN1C(=O)c2ccccc2C1=O)=C1/c2ccccc2C(=O)N1c1ccccc1 | -1 | -2 | nt | nt | -7 | -12
COC(=O)c1cc(NCc2cccs2)ccc1N1CCOCC1 | 6 | 5 | 8 | 3 | -5 | 13
COc1ccccc1Nc1nc(-c2sc(NC(=O)c3ccc([N+](=O)[O-])cc3)nc2C)cs1 | 21 | nt | 25* | 24 | nt | nt
CCCNC(=O)COC(=O)c1ccc(-c2ccccc2)cc1 | 25* | -1 | 3 | -1 | -1 | 60*
COc1ccc(OC)c(CN2CCN(c3ccc(S(=O)(=O)N4CCCC4)cn3)CC2)c1 | 6 | -2 | nt | 5 | 2 | 5
Cc1ccc(NC(=O)CSc2ncn[nH]2)c([N+](=O)[O-])c1 | 4 | 6 | nt | nt | -2 | -2
CN1OC(COC(=O)c2ccc(Cl)cc2Cl)CC1c1ccccc1 (centres undefined) | 26* | 3 | 1 | -1 | -3 | 7
O=C(COc1ccccc1)Nc1nnc(S(=O)(=O)Nc2ccccc2)s1 | 27* | 7 | 2 | 2 | 2 | 11
CCCCc1nnc(NC(=O)CCSc2ccccc2)s1 | 5 | 6 | -1 | -6 | -8 | -7
Brc1ccc(-c2ccc(C3Nc4cccc5cccc(c45)N3)o2)cc1 | 21 | nt | nt | 41* | nt | nt
